Assay results from PubChem BioAssay AID651660 (Broad Institute, 2012).
Screen size: about 1,900 compounds; about 15 (0.8%) were called active.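 The calls were made as follows: active = every replicate shows at least 50% inhibition; inconclusive = mean inhibition at least 50% but some replicate below; inactive = the rest.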 The full list was thinned out, with actives kept by preference.

target: DNA repair protein RAD52 homolog (Homo sapiens) (UniProt P43351); experiment: RAD52 ssDNA annealing inhibitors, primary screen, biochemical, FRET, single point (AID 651660); conditions: Recombinant RAD52 ssDNA annealing, FRET fluorescence, 30 min; at 18.7 µM; hits give high values;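 also: 0% = median of neutral control wells and 100% = median of positive control wells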
Sequence (P43351 whole entry, looked up): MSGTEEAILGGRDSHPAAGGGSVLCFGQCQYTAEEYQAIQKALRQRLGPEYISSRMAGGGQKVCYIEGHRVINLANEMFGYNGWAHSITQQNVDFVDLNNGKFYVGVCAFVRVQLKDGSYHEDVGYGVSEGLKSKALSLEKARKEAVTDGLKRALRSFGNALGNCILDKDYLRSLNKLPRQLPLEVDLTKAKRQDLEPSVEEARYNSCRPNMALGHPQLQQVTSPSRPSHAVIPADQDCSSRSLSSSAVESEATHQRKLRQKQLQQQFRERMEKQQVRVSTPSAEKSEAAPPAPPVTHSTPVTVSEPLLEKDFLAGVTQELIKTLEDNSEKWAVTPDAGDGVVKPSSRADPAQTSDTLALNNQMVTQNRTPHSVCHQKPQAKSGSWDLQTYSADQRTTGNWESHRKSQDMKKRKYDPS

inhibition, inactive:
CCOC(=O)c1ccc2[nH]c(C)c(CCC(C)=O)c(=O)c2c1 0.469%
OCCN(Cc1nc(-c2ccc3c(c2)OCO3)no1)Cc1cccs1 2.4%
COc1cccc(CN2C(=O)N(C(C)C)C(N(O)C(=O)NC(C)C)C2(C)C)c1OC (stereo not given) 2.14%
Clc1ccc(CCNc2ncnc3nc[nH]c23)cc1 1.95%
Cc1ccc2c(c1)C1(C(=O)N2)N2CCCC2C(C(=O)c2ccc3ccccc3c2)C12C(=O)Nc1ccccc12 (stereo not given) 8.82%
CCC1CCc2c(sc(NC(=O)c3cccnc3)c2C(N)=O)C1 (stereo not given) -5.46%
CCOc1ccc(C(=O)Nc2ccc(N3CCN(C(C)=O)CC3)cc2)cc1[N+](=O)[O-] -3.31%
CCOc1ccc2oc(-c3ccccc3)c(C(=O)O)c2c1 -1.63%
O=C(CCCCCCCC(=O)c1ccccc1)c1ccccc1 2.66%
COC(=O)c1cc(OC)c(OC)c(OC)c1[N+](=O)[O-] -11.8%
COc1cccc2c1C(=O)O/C2=C/c1ccc2c(c1)OCO2 -3.05%
Cc1nc(NCc2ccco2)c(C#N)c2c1COC(C)(C)C2 -36.8%
O=C1Cc2ccccc2C(c2ccccc2)N1 (stereo not given) -8.11%
O=C(OCCNC(=O)c1ccc2ccccc2n1)c1ccc(F)cc1 3.05%
OC(CCCN1CCCCC1)(c1ccccc1)c1ccccc1 10.1%
Clc1ccc(OCCCN2CCCCC2)c(Br)c1 5.3%
Cc1ccc2nc(NC3=NC(CC(=O)O)C(=O)N3)nc(C)c2c1 (stereo not given) 7.8%
COc1ccc(-c2coc3c(CN4CCOCC4)c(O)ccc3c2=O)cc1 7.99%
C=C(C)COc1ccc(-c2n[nH]c(C)c2-c2ccc(OC)cc2)c(O)c1 17.8%
O=C(CNC(=O)OCc1ccccc1)NC1CCCCCC1 0.625%
CC(NC(=O)OCc1ccccc1)C(=O)N1CC(O)CC1C(=O)O (stereo not given) -5.77%
C#CCN1C(=O)C(O)(c2c(C)[nH]c3ccccc23)c2ccccc21 (stereo not given) -11.1%
COc1ccc(C2CC(c3ccc([N+](=O)[O-])cc3)=NN2C(=O)c2ccccc2)cc1OC (stereo not given) -4.95%
N/C(=N\OC(=O)/C=C/c1ccccc1)c1ccc(Br)cc1 -5.01%
COc1ccc2[nH]c(=O)c3c(c2c1)OC(C)(C)C=C3 -5.72%
COc1cccc(/C=C/C(=O)c2c(O)cc(C)oc2=O)c1O -38.5%
OC12CCCCC1C(c1ccc3c(c1)OCO3)N(Cc1cccc(F)c1)CC2 (stereo not given) -0.832%
CC(CN1c2ccccc2Sc2ccccc21)N(C)C (stereo not given) 7.73%
N=C1C(c2ccccc2)=C(O)CN1CCCO -1.52%
Cc1cnc(C(=O)N2CCCC(C(=O)c3ccc(Cl)cc3C)C2)cn1 (stereo not given) 3.18%
CC(=O)C1=C(Nc2ccc(C)cc2)CC(C)(O)C(C(C)=O)C1c1ccco1 (stereo not given) -76.2%
Cn1c(=O)[nH]c(=O)c2c1ncn2CCN1CCOCC1 -9.6%
CCN(Cc1cnn(C)c1)Cc1nc(C(c2ccccc2)c2ccccc2)no1 1.94%
COC(=O)c1sccc1NC(=O)Nc1ccccc1F -4.3%
COc1ccc2c(=O)c(-c3cnn(-c4ccccc4)c3)c(C)oc2c1 -8.23%
CC(C)c1ccccc1OCCNC(=S)NC(=O)c1cccnc1 -11.8%
COC(=O)c1ccc(OCCCCN2CC(C)OC(C)C2)cc1 (stereo not given) -1.97%
COc1ccc(Br)cc1C(=O)Nc1ccc(C(=O)O)cc1 -5.54%
Cc1ccc2[nH]c(=O)c(Cc3ccccc3)c(O)c2c1 -9.59%
C/C(=N\N=C1\NC(=O)C(CC(=O)Nc2ccc(Cl)cc2)S1)c1ccco1 (stereo not given) -15.6%
O=C(c1ccc(O)cc1)c1ccc(O)cc1O -19.8%
CNCCCN1c2ccccc2CCc2ccccc21 -18.4%
COc1cc(CC(=O)NCCc2ccc(S(N)(=O)=O)cc2)cc(OC)c1OC -2.62%
CCOC(=O)c1cc2c(nc1N)CC(C)(CC)OC2 (stereo not given) -11.6%
CN(C)CCCN1c2ccccc2Sc2ccc(C(F)(F)F)cc21 29.1%
CC(C)CC1c2[nH]c3ccccc3c2CCN1C(=O)CCC(=O)N(C)C (stereo not given) -3.31%
COc1ccc(CNC(=O)C2CCN(C(=O)[C@@H](CC(C)C)NC(=O)OC(C)(C)C)CC2)cc1 2.06%
CC(=O)c1cccc2c(O)c(C3=Nc4ccccc4C3=O)[nH]c12 -6.23%

inhibition, active:
Nc1ccc2[nH]ncc2c1 59.5%
CCCCc1oc2ccccc2c1C(=O)c1cc(I)c(OCCN(CC)CC)c(I)c1 72.2%
CC/C(=C(\c1ccc(O)cc1)c1ccc(OCCN(C)C)cc1)c1ccccc1 76%
COc1ccc(CCNc2ncnc3c2[nH]c2cc(OC)c(OC)cc23)cc1OC 68.2%
c1ccc(Nc2cccc3c(Nc4ccccc4)cccc23)cc1 51.9%
C1CCC(C(CC2CCCCN2)C2CCCCC2)CC1 (stereo not given) 62.5%
CN1CCN(CCCN2c3ccccc3Sc3ccc(C(F)(F)F)cc32)CC1 67.4%
